# Screening results (PubChem)
# CHX counter – counter-screen hit for Shiga toxin inhibitors, cycloheximide; cell reporter, cycloheximide protein synthesis inhibition counterscreen; max response, %; 300,000 tested, 12% active; in the data active = max response mostly above about 13%, no sharp cut-off; inactive = mostly below about 14%; also: read at 38.3 µM for the half of the compounds with a filed dose; 0% is about no effect
# Pf growth 48h – inhibits P. falciparum growth in the first generation, 48 h; 310,000 tested, 5.9% active; Potency, µM (doses to about 28.7 µM), inactives show at the highest dose activity change, negative = inhibition, usual class: inhibitors; P. falciparum luciferase growth in erythrocytes, 48 h; AID 504832; also: potency is read from the fitted curve at half-maximal effect; % is scaled to controls: 0 for no effect and ±100 for the full control effect
#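 Cell-based growth assay: transgenic P. falciparum expressing firefly luciferase, cultured in red cells within RPMI 1640 containing 0.5% w/v Albumax, 24 mM bicarbonate and gentamycin. A drop in luciferase activity indicates inhibition.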
# Pf growth 96h – P. falciparum growth inhibition at 96 hours. 320,000 tested, 6.9% active. P. falciparum luciferase reporter growth, 96 h. Potency, µM (titrated, usually from 28.7 µM), for the others: at the top dose activity change, negative = inhibition, usual class: inhibitors; also: potency is read from the fitted curve at half-maximal effect; % is scaled to controls: 0 for no effect and ±100 for the full control effect
#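 Compounds incubated with erythrocytes infected by luciferase-expressing P. falciparum (2% hematocrit, 0.05% parasitemia final) for 96 hours, 37 C in 5% CO2. Growth inhibition scored as decreased luciferase luminescence.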
# Shiga inhibitor – blocks Shiga toxin action in Vero cells | Vero cells, Shiga toxin protein synthesis inhibition reporter | inhibition, % at 38.7 µM | 290,000 tested, 9.2% active; in the data active = inhibition mostly above about 28%, no sharp cut-off; inactive = mostly below about 43%; also: 0% is about no effect
# The depositor's hits bear a star; u = inconclusive; x = no result given; ! = not confirmed by another sample; [ ] = another dose, or the depositor's remark. The list is not random: actives were taken first. Their share in the collection is about 21%. Unless noted, calls follow the shape of the dose curve; as a rule, active = well fitted inhibition curve with a large enough effect; inconclusive = small, poorly fitted or top-dose-only effect, or another doubt; inactive = no such curve, though single readings can be large or run the other way.
SMILES,CHX counter,Pf growth 48h,Pf growth 96h,Shiga inhibitor
COC(=O)[C@@H](N)Cc1ccc(O)c(O)c1,x,u,9.5µM*!,x
COc1ccc([N+](=O)[O-])cc1N(CC(O)CN(CC(C)C)CC(C)C)S(=O)(=O)c1ccccc1 (configuration not stated),-3,9.3µM*,u,11
COc1ccc(NC(=O)N2c3ccc(OC)cc3C(C)=CC2(C)C)cc1,10,14%,0%,17
COC(=O)c1cc(S(=O)(=O)NC2CCC(C)CC2)cn1C (configuration not stated),-2,5%,10%,1
COc1ccc(-n2cnc3cc([N+](=O)[O-])ccc32)cc1,10,4%,u,51
CCc1ccc(NCc2cc3c(C)nn(-c4ccccc4)c3[nH]c2=O)cc1,-3,x,u,-8
C#CCNC(=O)C1=C[C@H](C2CCCCC2)C[C@H](OCc2ccc(CO)cc2)O1,14*,u,-21%,52*
CCC(C)c1ccccc1N1CC(C(=O)Nc2cccc(S(=O)(=O)N3CCOCC3)c2)CC1=O (configuration not stated),-3,u,u,-11
O=C(COc1ccccc1[N+](=O)[O-])N/N=C/c1cccc(OC(=O)c2ccc3c(c2)OCO3)c1,93*,68%,u,95*
CCc1ccc(NC(=O)C[n+]2cc(-c3ccc(C)cc3)n3c2CCC3)cc1,-1,2.9µM*,1.5µM*,14
Cc1ccc(N/C(N)=N/c2nc(C)cc(N3CCCCC3)n2)c(C)c1,-2,0%,u,13
Cc1ccc(O)c(NC(=O)C2CCCN2C(=O)OCc2ccccc2)c1 (configuration not stated),3,u,u,-5
O=C(CCNC(=O)N1CCn2c1nc1ccccc12)NCc1ccccc1Cl,5,-9%,-20%,-7
Cc1ccc(-n2ncc3c(SCc4cccc(C)c4)ncnc32)cc1,8,-9%,u,12
Cc1cc(C(=O)COC(=O)c2n[nH]c(=O)c3ccccc23)c(C)n1C,x,80%,8%,x
COc1cccc(C(C(=O)NC2CCCC2)N(C(=O)c2ccco2)c2ccc(NC(C)=O)cc2)c1OC (configuration not stated),-5,1µM*,49%,10
COc1ccc(-c2cc(C(=O)Nc3cc(OC)c(OC)c(OC)c3)no2)cc1,-3,-5%,104%,-9
CCn1cc(C2C3=C(CC(C)(C)CC3=O)N(c3ccccc3)C3=C2C(=O)CC(C)(C)C3)c(C)n1,-4,u,8.3µM*,-13
COc1ccc(CN2CCNC(=O)C2CC(=O)N(C)CC2CCOCC2)cc1C (configuration not stated),-2,-5%,u,-9
CCOC(=O)c1sc2ncc([N+](=O)[O-])cc2c1N,-1,56%,125%,11
CN(CCCC1CCCC1)C(=O)c1cc(COc2c(F)cccc2F)on1,-3,0%,u,-5
CCCCNC(=O)c1ccccc1SCc1c(C)noc1C,-3,2%,61%,2
CN1C(=C2C(=O)OC(C)(C)OC2=O)Sc2ccccc21,44*,39%,32%,117*
CCN1CCN(c2c(C=O)c(Cl)nc3ccc(OC)cc23)CC1,2,-12%,u,x
CCCOC1CCCN(C(=O)c2ccc(OC3CCN(Cc4ccccn4)CC3)cc2)C1 (configuration not stated),14,u,6%,9
SMILES,CHX counter,Pf growth 48h,Pf growth 96h,Shiga inhibitor
C=CCc1c(C)nc(SCC(=C)C)[nH]c1=O,-6,x,-12%,-13
CC1CCc2c(sc(/N=C/c3cccnc3)c2C(N)=O)C1 (configuration not stated),16*,17%,u,54
COc1ccc2c(c1)c(CC(=O)Nc1ccc(C)cc1)c(C)n2C(=O)c1ccc(Cl)cc1,-1,x,-13%,-9
CCC(=O)Nc1cccc(-c2nnc(SCC(=O)c3ccccc3)n2C)c1,36*,95%,-23%,81*
COc1ccc(NC2CCCN(C(=O)CCN3Cc4ccccc4C3=O)C2)cc1 (configuration not stated),14,10%,8.3µM*,9
COc1cc(C=C2C(=O)OC(C)(C)OC2=O)cc(Cl)c1OCC(=O)Nc1ccccc1,-2,37%,-2%,-6
O=C(N/N=C/C=C\c1ccco1)c1ccccn1,24*,45%,47%,40
O=C(c1cc(-c2cccs2)nc2ccccc12)N1CCN(S(=O)(=O)c2cccc(F)c2)CC1,32*,u,x,30*
O=C(N/N=C/c1cccc(Oc2ccccc2)c1)c1ccncc1,12,7%,3.7µM*,13
COc1cc(NC(=O)N[C@@H](Cc2c[nH]c3ccccc23)C(=O)O)c(C(=O)O)cc1OC,6,u,3%,-9
Cc1ccc(S(=O)(=O)N(C)c2ccc(OC(=O)CN3C(=O)NC4(CCCC4)C3=O)cc2)cc1C,x,-9%,11%,x
CSc1ccccc1NC(=O)Nc1cccc(Cl)c1C,21,31%,36%,17
COc1ccc(/C=N/Nc2nc(-c3cccc(S(=O)(=O)N4CCCC4)c3)cs2)c(OC)c1,-1,13µM*,u,-4
NC(=O)c1cccc(S(=O)(=O)N2CCCCC2)c1,-3,6%,u,-3
COc1cc2c(cc1OC)CN(S(=O)(=O)c1ccccc1F)CC2,5,-19%,-13%,-9
Nn1cnnc1SCC(=O)N1CCc2ccccc2C1,x,14%,-17%,x
CC(C)(c1ccccc1)c1ccc(OCC(O)CNC2CCN(Cc3ccccc3)CC2)cc1 (configuration not stated),-6,3.3µM*,2.1µM*,-28
Cc1cc(C(=O)Nc2cnn(Cc3ccc(Cl)cc3Cl)c2)no1,15*,4.1µM*,86%,35*
Cc1ccnc(NC(=O)CCC(=O)N(CC(=O)NC(C)(C)C)c2ccc(F)c(Cl)c2)c1,2,u,0%,3
Fc1cccc(/C=N/Nc2ccc3ccccc3n2)c1,21*,296%,-6%,37
CC(=O)Nc1ccc(NC(=O)CSc2nc(N)c(NC(=O)c3ccccc3F)c(=O)[nH]2)cc1,20,u,12µM*,-4
Cc1cc(C)cc(-n2cc(C(=O)O)c(=O)cc2C)c1,0,-9%,10%,-10
COc1ccc(C[C@H]2CN3C(=NC[C@@H]3C(C)C)N2CCNC(=O)c2ccc(C)c(Br)c2)cc1,-4,u,2.1µM*,-9
O=C(OCc1ccccc1F)c1cc2ccccc2cc1O,3,-3%,-15%,x
S=C(NCc1ccncc1)Nc1cc(Cl)cc(Cl)c1,1,13µM*,35%,-3
SMILES,CHX counter,Pf growth 48h,Pf growth 96h,Shiga inhibitor
CCCC(NC(=O)C(C)N1CCN(S(=O)(=O)c2ccccc2)CC1)c1ccccc1 (configuration not stated),x,-23%,10µM*,x
CCOC(=O)C1=CCC2c3c(c4ccccc4n3C)C(=O)C1N2C(=O)OC(C)(C)C (configuration not stated),x,8.3µM*,u,x
CCn1cc(S(=O)(=O)CC(=O)Nc2ccc(C)cc2)c2ccccc21,0,6%,2.6µM*,-11
C(=N\N1CCN(Cc2ccccc2)CC1)/c1ccccc1,39*,28%,15%,69*
COc1ccc(NC(=O)c2c(-c3c(Cl)cccc3Cl)noc2C)c(OC)c1,-7,1.7µM*,29%,-1
CCN(CC)C(=O)CC(c1ccc(N(C)C)cc1)c1c(O)cc(OC)cc1OC (configuration not stated),-1,u,u,-2
COc1cc(C2NC(=O)NC(C)=C2C(=O)OC2CCCCC2)cc(Br)c1O (configuration not stated),-2,x,13µM*,-9
